In PubChem BioAssay (NCATS):
Results filed as inconclusive are left out. The source made the active and inactive calls. Calls follow the shape of the dose curve; as a rule, active = well fitted curve in the direction sought with a large enough effect; inconclusive = small, poorly fitted or top-dose-only effect, or another doubt; inactive = no such curve, though single readings can be large; an effect the other way counts as inactive or inconclusive. Where a SMILES comes first, the peptide text is derived from it. Bridges are numbered along the chain shown (N, C = ends). [ ]: non-standard residue; d: D form. hArg = N=C(N)NCCCC[C@H](N)C(=O)O; Mpa = O=C(O)CCS

Experiments:
[1] = qHTS of pediatric cancer cell lines to identify multiple opportunities for drug repurposing: Primary screen for NB-EBc1 cells (AID 1347095)
Summary of the method: (§1)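 Plated cells (500-1,000 per well, growth media) were allowed to settle for 5 hours, treated with compound dilutions for 48 hours, then lysed with CellTiter-Glo for 15 min at room temperature before luminescence reading.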

[2] = qHTS of pediatric cancer cell lines to identify multiple opportunities for drug repurposing: Primary screen for U-2 OS cells (AID 1347096); also: nearly all actives have a fitted effect of over 50% in size
Summary of the method: (§2)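 Viability after 48 h compound treatment at 37C, 500-1,000 cells/well, read as ATP luminescence with CellTiter-Glo. Primary screens used 11-point (MIPE, 0.78 nM-46 µM) or 8-point (NPC, 0.59 nM-46 µM) final concentrations; follow-up screens used 11-point dilutions.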

[3] = qHTS of pediatric cancer cell lines to identify multiple opportunities for drug repurposing: Primary screen for Saos-2 cells (AID 1347097); also: nearly all actives have a fitted effect of over 40% in size
Summary of the method: as §1

[4] = qHTS of pediatric cancer cell lines to identify multiple opportunities for drug repurposing: Primary screen for SK-N-SH cells (AID 1347098);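 also: DMSO served as neutral control and bortezomib at 2.3 µM as positive control; nearly all actives have a fitted effect of over 65% in size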
Summary of the method: (§3)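 Cells (500-1,000/well) rested 5 h, then received compounds for 48 h; metabolically active cells were measured by CellTiter-Glo luminescence. Final concentrations spanned up to 46 µM (MIPE, 11-point) or 0.59 nM-46 µM (NPC, 8-point) in primary screens, 11-point in follow-ups.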

[5] = qHTS of pediatric cancer cell lines to identify multiple opportunities for drug repurposing: Primary screen for NB1643 cells (AID 1347099); also: nearly all actives have a fitted effect of over 50% in size
Summary of the method: as §1

[6] = qHTS of pediatric cancer cell lines to identify multiple opportunities for drug repurposing: Primary screen for LAN-5 cells (AID 1347100)
Summary of the method: as §2

[7] = qHTS of pediatric cancer cell lines to identify multiple opportunities for drug repurposing: Primary screen for BT-12 cells (AID 1347101); also: nearly all actives have a fitted effect of over 25% in size
Summary of the method: as §3

[8] = qHTS of pediatric cancer cell lines to identify multiple opportunities for drug repurposing: Primary screen for Rh18 cells (AID 1347102); also: nearly all actives have a fitted effect of over 65% in size
Summary of the method: as §2

[9] = qHTS of pediatric cancer cell lines to identify multiple opportunities for drug repurposing: Primary screen for OHS-50 cells (AID 1347103); also: nearly all actives have a fitted effect of over 40% in size
Summary of the method: as §3

[10] = qHTS of pediatric cancer cell lines to identify multiple opportunities for drug repurposing: Primary screen for RD cells (AID 1347104); also: nearly all actives have a fitted effect of over 55% in size
Summary of the method: as §1

Measured: Potency

CCS(=O)(=O)CCn1c([N+](=O)[O-])cnc1C
inactive: all assays above

C[C@@H](c1ncncc1F)C(O)(Cn1cncn1)c1ccc(F)cc1F (stereo not given in full)
inactive: all assays above

CCN(CC)CC1CCCCN1CC(=O)N1c2ccccc2C(=O)Nc2cccnc21 (stereo not given)
inactive: all assays above

NNc1nnc(NN)c2ccccc12
inactive: all assays above

O=C(O)c1cc(=O)c2ccccc2o1
inactive: all assays above

C/C=C1\[C@H]2C=C(C)C[C@]1(N)c1ccc(=O)[nH]c1C2
inactive: all assays above

CC[C@H](C)[C@H](N)C(=O)O
inactive: all assays above

Cc1c(I)c(=O)n(-c2ccccc2)n1C
inactive: all assays above

CN1CC(=O)NC1=N
inactive: all assays above

Cc1c(Cn2ccnc2)c2ccccc2n1CCC(=O)O
inactive: all assays above

CC(=O)N(CC(O)CN(C(C)=O)c1c(I)c(C(=O)NCC(O)CO)c(I)c(C(=O)NCC(O)CO)c1I)c1c(I)c(C(=O)NCC(O)CO)c(I)c(C(=O)NCC(O)CO)c1I (stereo not given)
inactive: all assays above

CCN(CC)CCOC(=O)C(c1ccccc1)c1ccccc1
inactive: all assays above

CC(C)NC[C@@H](O)COc1ccc(CC(N)=O)cc1
inactive: all assays above

CC1(C)S[C@@H]2[C@H](N=CN3CCCCCC3)C(=O)N2[C@H]1C(=O)O
inactive: all assays above

Cc1c(NC(=O)c2cccnc2)c(=O)n(-c2ccccc2)n1C
inactive: all assays above

C[n+]1ccccc1/C=N/O
inactive: all assays above

CC(=O)OCC(COC(C)=O)OC(C)=O
inactive: all assays above

CCCCCCCCCCCCCCCCCCO
inactive: all assays above

Cc1ccccc1N=Nc1ccc(N=Nc2c(O)ccc3ccccc23)c(C)c1
inactive: all assays above

Cc1cc(C)nc(NS(=O)(=O)c2ccc(N)cc2)n1
inactive: all assays above

NS(=O)(=O)c1cc(C2(O)NC(=O)c3ccccc32)ccc1Cl (stereo not given)
inactive: all assays above

NC(=O)NC1NC(=O)NC1=O (stereo not given)
inactive: all assays above

Cc1c(N(C)C)c(=O)n(-c2ccccc2)n1C
inactive: all assays above

CC(=O)N[C@@H](CC(C)C)C(=O)O
inactive: all assays above

O=C(Cn1ccnc1[N+](=O)[O-])NCc1ccccc1
inactive: all assays above

CC(=O)NS(=O)(=O)c1ccc(N)cc1
inactive: all assays above

CCOC(N)=O
inactive: all assays above

O=C(/C=C/c1ccccc1)OCc1ccccc1
inactive: all assays above

CN1C(=O)CC(c2ccccc2)C1=O (stereo not given)
inactive: all assays above

Cc1ccsc1C(=CCCN1CCC[C@@H](C(=O)O)C1)c1sccc1C
inactive: all assays above

COc1ccccc1OCC(O)CO (stereo not given)
not listed: [7]
inactive: all other assays above

O=C(O)c1ccc(OCCCOc2ccc(C(=O)O)cc2)cc1
not listed: [6]
inactive: all other assays above

CCCOC(=O)c1ccc(N)cc1
not listed: [7]
inactive: all other assays above

Cc1ccc2c(c1)c1c3n2CCNC3CCC1 (stereo not given)
not listed: [7] | [9]
inactive: all other assays above

Cc1ncc(CO)c(CN)c1O
not listed: [6]
inactive: all other assays above

CCCNC(C)C(=O)Nc1c(C)csc1C(=O)OC (stereo not given)
not listed: [6]
inactive: all other assays above

O=C(O)CCCc1ccccc1
not listed: [6] | [10]
inactive: all other assays above

Cc1c(C)c2c(c(C)c1OC(=O)c1cccnc1)CC[C@@](C)(CCC[C@H](C)CCC[C@H](C)CCCC(C)C)O2
not listed: [7]
inactive: all other assays above

CCOC(=O)[C@H](CCc1ccccc1)N[C@@H](C)C(=O)N1Cc2cc(OC)c(OC)cc2C[C@H]1C(=O)O
not listed: [6]
inactive: all other assays above

Cc1onc(-c2ccccc2)c1-c1ccc(S(N)(=O)=O)cc1
not listed: [7] | [9]
inactive: all other assays above

O=C(/C=C/c1ccc(O)c(O)c1)O[C@@H]1C[C@@](OC(=O)/C=C/c2ccc(O)c(O)c2)(C(=O)O)C[C@@H](O)[C@@H]1O
not listed: [7]
inactive: all other assays above

C[C@@H]1O[C@@H](OC[C@H]2O[C@@H](Oc3c(-c4ccc(O)c(O)c4)oc4cc(O)cc(O)c4c3=O)[C@H](O)[C@@H](O)[C@@H]2O)[C@H](O)[C@H](O)[C@H]1O
not listed: [7]
inactive: all other assays above

COc1ccc(Cc2cnc(N)nc2N)cc1OC
not listed: [7]
inactive: all other assays above

C/C(=C(\CCO)SS/C(CCO)=C(\C)N(C=O)Cc1cnc(C)nc1N)N(C=O)Cc1cnc(C)nc1N
not listed: [7]
inactive: all other assays above

C/C=C/C(=O)N(CC)c1ccccc1C
not listed: [6]
inactive: all other assays above

NC(=O)[C@@H]1CSSCCC(=O)N[C@@H](CCCCN=C(N)N)C(=O)NCC(=O)N[C@@H](CC(=O)O)C(=O)N[C@@H](Cc2c[nH]c3ccccc23)C(=O)N2CCC[C@H]2C(=O)N1 ([Mpa][hArg]GDWPC-NH2; disulfide 1-7)
not listed: [7]
inactive: all other assays above

NS(=O)(=O)c1cc(-c2nn[nH]n2)c(NCc2cccs2)cc1Cl
not listed: [6] | [10]
inactive: all other assays above

COC(=O)c1ccc(O)cc1
not listed: [6]
inactive: all other assays above

CN/C(=C\[N+](=O)[O-])NCCSCc1csc(CN(C)C)n1
not listed: [7]
inactive: all other assays above

C1CCN2C[C@@H]3C[C@@H](CN4CCCC[C@@H]34)[C@H]2C1
not listed: [6]
inactive: all other assays above

NC(=O)c1ccc([N+](=O)[O-])cc1Cl
not listed: [7]
inactive: all other assays above

CC(CSC(=O)c1ccccc1)C(=O)N1C[C@@H](Sc2ccccc2)C[C@H]1C(=O)O (stereo not given in full)
not listed: [6] | [10]
inactive: all other assays above

O=c1[nH]c(=O)c2ccccc2o1
not listed: [7]
inactive: all other assays above

CC(C)(C)C(=O)OCOC(=O)[C@@H]1N2C(=O)[C@@H](NC(=O)[C@H](N)c3ccccc3)[C@H]2SC1(C)C
not listed: [7]
inactive: all other assays above

O=C(O)[C@@H]1[C@H]2C[C@H]3c4[nH]c5ccccc5c4CCN3C[C@@H]2CC[C@@H]1O
not listed: [6] | [10]
inactive: all other assays above

CN[C@@H]1[C@H](O)[C@H](NC)[C@H]2O[C@@]3(O)C(=O)C[C@@H](C)O[C@H]3O[C@@H]2[C@H]1O
not listed: [6]
inactive: all other assays above

C=CCSCC1Nc2cc(Cl)c(S(N)(=O)=O)cc2S(=O)(=O)N1 (stereo not given)
not listed: [6]
inactive: all other assays above

Cc1[nH]c(C)c(Cl)c(=O)c1Cl
not listed: [7] | [10]
inactive: all other assays above

CCN1CC(CCN2CCOCC2)C(c2ccccc2)(c2ccccc2)C1=O (stereo not given)
not listed: [6] | [10]
inactive: all other assays above

C[N+]1(C)CCCC(OC(=O)C(O)(c2ccccc2)c2ccccc2)C1 (stereo not given)
not listed: [7]
inactive: all other assays above

O=C(O)CCCCC1CCSS1 (stereo not given)
not listed: [7]
inactive: all other assays above

CCOC(=O)OC(C)OC(=O)[C@@H]1N2C(=O)[C@@H](NC(=O)[C@H](N)c3ccccc3)[C@H]2SC1(C)C (stereo not given in full)
not listed: [6] | [10]
inactive: all other assays above

CC1CC(OC(=O)c2ccccc2O)CC(C)(C)C1 (stereo not given)
inactive: all assays above

CCCCC1(COC(=O)CCC(=O)O)C(=O)N(c2ccccc2)N(c2ccccc2)C1=O
not listed: [7]
inactive: all other assays above

C=CCN1C[C@H](C(=O)N(CCCN(C)C)C(=O)NCC)C[C@@H]2c3cccc4[nH]cc(c34)C[C@H]21
not listed: [7]
inactive: all other assays above

CC(=O)[C@@]1(O)CC[C@H]2[C@@H]3C[C@H](C)C4=CC(=O)C=C[C@]4(C)[C@@]3(F)[C@@H](O)C[C@@]21C
not listed: [6]
inactive: all other assays above

O=C(OOC(=O)c1ccccc1)c1ccccc1
not listed: [7]
inactive: all other assays above

CC(C)(C)NCC(O)COc1cccc2c1CCC(=O)N2 (stereo not given)
not listed: [6]
inactive: all other assays above

Cc1cccc(C(=O)O)c1O
not listed: [6] | [7]
inactive: all other assays above

C[C@H]1COc2c(C3(N)CC3)c(F)cc3c(=O)c(C(=O)O)cn1c23
not listed: [6] | [7] | [10]
inactive: all other assays above

Cc1cccc(C)c1NC(=O)CC12CCCN1CCC2
not listed: [5]
inactive: all other assays above

CC(N)CCCC(C)(C)O (stereo not given)
not listed: [5]
inactive: all other assays above

CC[N+](CC)(CC(=O)Nc1c(C)cccc1C)Cc1ccccc1
not listed: [5]
inactive: all other assays above

O=c1[nH]c(=O)n([C@H]2C[C@H](O)[C@@H](CO)O2)cc1I
not listed: [5]
inactive: all other assays above
